The campaign covered roughly 69,000 compounds. About 8,600 (12%) showed an effect of 50% or more. The full list was thinned out, with strong results kept by preference.
These molecules were tested on Plasmodium berghei (assay: Screen against P. berghei liver stage (PbLuc), transformed with Luciferase, at 10uM). Details: tested at 10 uM.
Type: functional, HepG2
Molecule Cc1nn(C)c(N(C)C)c1CNCc1cccnc1-n1cncn1 has an INHIBITION of 26.1%.
Molecule Fc1cnc(N2C[C@H]3CN(Cc4cccc(F)c4)C[C@H]3C2)nc1 has an INHIBITION of 60%.
CO[C@H]1CCN(Cc2c(C)noc2C)[C@@H]2CN(Cc3ccncc3)C[C@H]12 showed an INHIBITION of 12.6%.
COc1cccc(OC)c1-c1c[nH]c(C)n1 was tested, and the INHIBITION was 1.56%.
Work on CC(C)Cn1cc2nc(N3CCCC(C)C3)[nH]cc-2c1=O (centres undefined) yielded an INHIBITION of -40.4%.
Work on CC(=O)N1CCN(C(=O)NC(C)C)CC2(CNC(=O)C2)C1 (centres undefined) yielded an INHIBITION of -2.17%.
Work on Cc1[nH]c2c(C)ccc(C)c2c1CC(=O)NCCCNc1cccnc1 yielded an INHIBITION of 36.7%.
Molecule CCOc1ccc(C2SCC(=O)Nc3c2c(=O)[nH]n3C(C)C)cc1 (centres undefined) has an INHIBITION of 44.9%.
COC[C@H]1CCC[C@]12CN(C(=O)NCc1ccccc1)CCO2 gave an INHIBITION of -1.58%.
Molecule COC1(CNC(=O)c2ccc3nsnc3c2)CCSC1 (centres undefined) has an INHIBITION of -3.83%.
In the case of COCCC(C)NCc1ccccc1-n1ccnc1 (centres undefined), the INHIBITION is reported as 15.2%.
With c1cnnc(N2CCCC2CNc2ncnc3sccc23)c1 (centres undefined) the INHIBITION was -19.6%.
Molecule CCc1cccc(N2CCC(NC(=O)c3ccncc3)CC2)c1 has an INHIBITION of 23.5%.
In the case of Cc1nn(C)c2c(NC3CCCC3)nc(C3CC3)nc12, the INHIBITION is reported as 54.2%.
In the case of Cc1cc(C2CCCN2S(=O)(=O)c2cnn(C)c2)on1 (centres undefined), the INHIBITION is reported as -9.8%.
O=C(c1ccncc1F)N1CCc2onc(COc3cccnc3)c2C1 showed an INHIBITION of 29.9%.
Molecule CC(C)Nc1nc2c(s1)C(=O)CN(C(=O)NCc1ccccc1)C2 has an INHIBITION of 73.8%.
With Cc1cccc(C(=O)N2CCN(C)CC2)c1NC(=O)c1ccncc1 the INHIBITION was 52.6%.
In the case of O=C(c1cnccn1)N1CCC(CN2CCOCC2)CC1, the INHIBITION is reported as 30%.
With CCC(NC(=O)NCc1cccc(N(C)C)n1)c1nccs1 (centres undefined) the INHIBITION was 67.4%.
CC1=C(c2ccc(C(C)C)cc2)S(=O)(=O)N=C1N1CCc2ccccc21 was tested, and the INHIBITION was 49%.
With c1ccc(OCc2noc3c2CN(c2ncccn2)CC3)nc1 the INHIBITION was 24.6%.
Work on O=S(=O)(C1CC1)N1CCO[C@@H]2CC(COCc3cccnc3)C[C@H]21 (some centres undefined) yielded an INHIBITION of 34.5%.
CC1N(c2cnn(C)c2)C(=O)COC12CCN(CC1CC1)CC2 (centres undefined) was tested, and the INHIBITION was -5.25%.
Molecule CN(C)Cc1cccc(-c2cccnc2C(=O)NCc2ccccn2)c1 has an INHIBITION of 14.85%.
For Cc1ccc(N2CC3(COCCN(Cc4nccs4)C3)OCC2=O)s1 (centres undefined), the INHIBITION was -17%.
Cn1cccc1C(=O)NC(C)(C(N)=O)c1cccc(C(F)(F)F)c1 (centres undefined) gave an INHIBITION of 61.1%.
With O=C(Nc1ncn(Cc2cccc(Br)c2)n1)C1CCC1 the INHIBITION was 37.2%.
Work on CCN(C(=O)CCCOC)C(c1ccc(Cl)cc1)c1ccccn1 (centres undefined) yielded an INHIBITION of 31%.
Cc1nc(N2CCN(C(=O)c3ccco3)CC2)c2c(n1)c(C)nn2C showed an INHIBITION of 7.66%.
In the case of CC(=O)Nc1nc(C(=O)N2CCCC2c2noc(C3CC3)n2)cs1 (centres undefined), the INHIBITION is reported as 2.3%.
Cc1ccc(CN(C)C(=O)CNC(=O)N2CCc3ccccc3C2)o1 showed an INHIBITION of -1.45%.
Work on Cc1cc(CN2CCCC(NS(C)(=O)=O)C2)ccc1-n1cncn1 (centres undefined) yielded an INHIBITION of -3.14%.
O=C(Cn1cc(-c2ccccc2)cn1)NC(C1CC1)C1CC1 was tested, and the INHIBITION was 34.7%.
With N#Cc1nccnc1N1CCC(Cc2ccccc2)C1 (centres undefined) the INHIBITION was 0.672%.
Work on CC1=Nc2c(c(=O)[nH]n2C2CCOCC2)C(c2cccc(O)c2)S1 (centres undefined) yielded an INHIBITION of 0.29%.
With Cc1cc(CN(C)C(C(=O)O)c2ccc(C(C)(C)C)cc2)on1 (centres undefined) the INHIBITION was 58.4%.
CN(C)S(=O)(=O)N1CCOC(c2cccc(-c3cncnc3)n2)C1 (centres undefined) gave an INHIBITION of 13%.
For COc1cccc(CNC(=O)c2nc3c(s2)CCN(C(C)=O)CC3)c1, the INHIBITION was 10.1%.
NCCO[C@H]1C[C@@H](O)C12CCN(C1Cc3ccccc3C1)CC2 gave an INHIBITION of 43%.
Molecule Cn1nc(CNC(=O)c2ccc3c(c2)OCO3)c2c1CCOC2 has an INHIBITION of 40.8%.
Cc1ccoc1C(=O)N1CCCN(Cc2cnn(C)c2)CC1 gave an INHIBITION of 15.6%.
With Cc1ccc(C(=O)NCC2(O)CCOCC2)cc1Br the INHIBITION was -65.5%.
With CC(C)(C)c1oc(C(N)=O)cc1CN1CCCCC(N)C1 (centres undefined) the INHIBITION was 51.8%.
In the case of CS(=O)(=O)NCc1cc(=O)n2c(n1)CN(CC1CC1)CCC2, the INHIBITION is reported as 37.6%.
Molecule O=C1CCC2(CCC(NC(=O)NCc3ccccc3)CC2)N1 (centres undefined) has an INHIBITION of -46.7%.
COc1ccccc1OCCCN1CC=C(c2cnn(C)c2)CC1 showed an INHIBITION of 30.1%.
With CC(=O)N1CCN(C(=O)CN2CCCC2c2c(C)nn(C)c2C)CC1 (centres undefined) the INHIBITION was 50.1%.
Work on CC(Cn1ccnc1)NCc1csc2c1CCCC2 (centres undefined) yielded an INHIBITION of 31.4%.
COCCC(=O)N1CCC2(CCN(Cc3ccc(C)cc3)CC2)C1 was tested, and the INHIBITION was 4.27%.
Molecule CS(=O)(=O)c1cccc(C(=O)N2CCCC(n3cccn3)C2)c1 (centres undefined) has an INHIBITION of 1.94%.
Molecule Cn1c(=O)oc2ccc(NC(=O)N3CCc4ccccc4C3)cc21 has an INHIBITION of -3.43%.
Cn1nc2c(cc1=O)CN(Cc1nc(-c3cccnc3)no1)CC2 was tested, and the INHIBITION was 13.3%.
In the case of Cc1nn(C)c(C)c1OCC(=O)NCC(O)Cc1ccccc1 (centres undefined), the INHIBITION is reported as 67.4%.
In the case of COC(=O)CNC(=O)c1nc(Br)sc1C(C)C, the INHIBITION is reported as 45.3%.
For Cc1nn(C)c2ncnc(N3CCCC(OCc4cccnc4)C3)c12 (centres undefined), the INHIBITION was 25.1%.
Molecule CCC(=O)Nc1cccc(OCC(=O)N2CC=CC2C(C)C)c1 (centres undefined) has an INHIBITION of -16.6%.
With O=C(NCc1cccnc1)[C@@H]1C[C@@H]2CCN(c3ncc(F)cn3)C[C@@H]2O1 the INHIBITION was -9.71%.
CNC(=O)c1cccc(CCNS(C)(=O)=O)c1 gave an INHIBITION of 21.3%.
Molecule COCc1ccc(OC)c(CNC2CCCNC2=O)c1 (centres undefined) has an INHIBITION of -9.51%.
Nc1nnnn1NCc1cccc(Cl)c1Cl was tested, and the INHIBITION was 61.5%.
CO[C@@H]1CCN(c2nnc(C)s2)C[C@@H]1Cc1ccccc1 showed an INHIBITION of 37.8%.
Molecule Cc1ccsc1CNC(=O)c1ccc2c(c1)CCC(=O)N2 has an INHIBITION of -20.8%.
Molecule Cc1cc(C(F)(F)F)nc(CCNc2nc(C)nc3c2cnn3C)n1 has an INHIBITION of 15.3%.
Molecule CC(NC(=O)NCC(C)(C)C(N)=O)c1nc(-c2ccccc2)cs1 (centres undefined) has an INHIBITION of 28.6%.
O=C(O)c1ccccc1-c1ccc(CN2CCCC(O)C2)cc1 (centres undefined) showed an INHIBITION of 48.6%.
With Cc1ccc(-c2nc(CC(=O)NCC3CCOC3)cs2)o1 (centres undefined) the INHIBITION was 71.2%.
O=C(COC1CCCC1)N1C[C@@H]2CN(Cc3ccoc3)CCO[C@@H]2C1 showed an INHIBITION of 29.8%.
Fc1ccc(-c2nc(CN3CCCC3Cn3cncn3)co2)cc1 (centres undefined) gave an INHIBITION of 4.71%.
For CCC(c1nc(C(C)C)nn1-c1ccccn1)n1cccn1 (centres undefined), the INHIBITION was 38.8%.
CCOC(=O)CCNC(=O)c1cc(Cl)cc2cccnc12 showed an INHIBITION of 30.5%.
With Cc1cnc2n(c1=O)C(CC(=O)NCc1ccccc1Cl)CS2 (centres undefined) the INHIBITION was 6.67%.
CCOc1ccc(CN(CC)C(=O)c2ccc(C)[nH]c2=O)cc1OC was tested, and the INHIBITION was 20.85%.
For CN(C)c1nccnc1C1CCCN(c2cnccn2)C1 (centres undefined), the INHIBITION was 7.75%.
Work on Cc1cc(C)c(C(=O)Nc2cccc(CN3CCC(CO)CC3)c2)o1 yielded an INHIBITION of -30%.
CCCn1ccnc1CN1CC[C@@H](NC(=O)c2cccnc2)[C@H](O)C1 gave an INHIBITION of 12.9%.
With O=C1CC(c2ccccc2F)c2c(n(C3CCCC3)[nH]c2=O)N1 (centres undefined) the INHIBITION was 68.5%.
CN(C)c1ccc(-c2cccc(-c3ccn(CCCO)n3)c2)nn1 was tested, and the INHIBITION was -121%.
Work on CN(C)CC(=O)N1CCc2sc(C(=O)NCC3CC3)cc21 yielded an INHIBITION of -17.1%.
CN(C)c1cc(CNC(=O)c2cnccn2)ccn1 showed an INHIBITION of -6.14%.
For COCC1CN(CC2CC2)Cc2nn(CC3CC3)cc21 (centres undefined), the INHIBITION was 56.7%.
CCN(CC)CCNC(=O)c1ccc(-n2ccc3ccccc32)s1 showed an INHIBITION of 75.1%.
Molecule O=C(Cn1ccc2ccccc21)NCc1ccc(C(=O)O)cc1 has an INHIBITION of 15.8%.
O=C(NC1CC1)c1ccnc(-c2cc(NCCO)nc3[nH]ccc23)c1 gave an INHIBITION of -20.1%.
With CN(C)C(CNC(=O)c1nc(N2CCCC2)ncc1Cl)c1ccco1 (centres undefined) the INHIBITION was 26%.
Cc1nc(C)n(CC2CN(Cc3cccc4ccccc34)CCO2)n1 (centres undefined) was tested, and the INHIBITION was 37.4%.
OC1CCCN(CCNc2ncc(Cl)cc2F)C1 (centres undefined) gave an INHIBITION of 22.1%.
Cc1ccnc(C2CCN(c3ccnc(C)n3)C2)n1 (centres undefined) showed an INHIBITION of 10.9%.
With CN(C)CC(=O)N1CCC2(CC1)COc1ccccc1S(=O)(=O)N(C)C2 the INHIBITION was 50%.
COC1CCN(C(=O)c2cc(-c3ccc(Cl)cc3)on2)CC1 gave an INHIBITION of -55.6%.
With CCc1noc(CCC(=O)N[C@@H]2CC[C@@H](n3ccnc3C)[C@@H]2O)n1 the INHIBITION was 56.8%.
With O=C(CO)N1CCC2(CC1)CC(=O)N(Cc1cc(F)cc(F)c1)C2 the INHIBITION was 8.99%.
NC(=O)C1CCN(C(=O)NC(Cc2ccccc2)C(F)(F)F)CC1 (centres undefined) gave an INHIBITION of -82.2%.
O=C(c1csc(-c2nnc[nH]2)n1)N1CCCCC1Cn1cccn1 (centres undefined) gave an INHIBITION of 18.2%.
In the case of COc1ccc(C[C@H]2CN(C(=O)c3cc(C)no3)CC[C@H]2OC)cc1, the INHIBITION is reported as -22.1%.
CC(C)Oc1ncnc2c1CCN(Cc1ccco1)CC2 showed an INHIBITION of 50.7%.
Cc1cn2nc(N(C)C3CCCN(c4cccnn4)C3)sc2n1 (centres undefined) gave an INHIBITION of 11.5%.
CN(C)c1ncccc1CNC(=O)NCc1ccco1 showed an INHIBITION of -36.3%.
In the case of CC(O)CN1CCN(C(=O)c2cc3ccccc3n2C)CC1 (centres undefined), the INHIBITION is reported as 66.8%.
CNC(=O)CN1CCO[C@H]2CN(CC3CCOCC3)C[C@H]21 gave an INHIBITION of 13.7%.
For CCC(=O)N1CCN(Cc2cc(-c3ccncc3)nn2C)CC1, the INHIBITION was 19.3%.
CCCSCC(=O)NCc1cccc(CN(C)CC)c1 was tested, and the INHIBITION was 39.8%.
CC(c1nc(C2CC2)no1)N1CCN(Cc2ccccc2)CC1 (centres undefined) showed an INHIBITION of 27.4%.
Molecule COC(C)(C)C(=O)NCC1CCN(Cc2cc3ccccc3[nH]2)C1 (centres undefined) has an INHIBITION of 40.8%.
Fc1cccc(-c2cccc(N3CCC(NC4CCCOC4)CC3)c2)c1 (centres undefined) gave an INHIBITION of 46.5%.
Cc1cc(C(=O)N2CCNC(c3ccccc3)C2)c2ccc(F)cc2n1 (centres undefined) showed an INHIBITION of 36.9%.
Molecule O=C(NCCN1CCc2ccccc21)c1cc(-c2ccc(O)cc2)n[nH]1 has an INHIBITION of 68.9%.
Molecule Cc1ccc(Cl)cc1N1CCC(CNC(=O)CCn2ccnc2)C1 (centres undefined) has an INHIBITION of 31.8%.
CNc1cccc(C2CCCN(C(=O)c3ccncc3)C2)n1 (centres undefined) showed an INHIBITION of 42.1%.
